This passage reports growth results from PubChem BioAssay (NCI).

About 83,000 compounds went through this panel and 20% of them were active in at least one assay; those are over-represented in the sample as a whole.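 Testing used 96-well plates and a 48-hour single-concentration exposure. Example: -40 means 40% of the starting cells died.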 A number with no mark means an inactive call. Calls of active or inactive are those of the source. Rule for the calls: active = growth percent below 10; inactive = the rest.

This test deals with HL-60(TB) leukemia. The experiment in a line: NCI-60 one-dose screen, 48 h (100 = growth as untreated, 0 = no growth, -100 = all killed). Particulars: 10 µM unless noted.
Take `Nc1ccc(C(=O)CSc2nc3ccccc3[nH]2)cc1`: the growth was 95.3%.

Consider `C[C@H]1[C@H](C)CC[C@]2(C(=O)O)CC[C@]3(C)C(=CC[C@@H]4[C@@]5(C)C/C(=C/c6ccco6)C(=O)C(C)(C)[C@@H]5CC[C@]43C)[C@H]12`, for which the growth was -3.02% [100 µM] (active).

Regarding `CC1(C)OC2=C(CC1Br)C(=O)C(=O)c1ccccc12` (stereo not drawn), the growth was -8.14% (active).

Regarding `BrC1=C(Br)C(Br)(Br)C(Br)=C1Br`, the growth was 27.4%.

On to `O=C(c1ccc(Cl)cc1)C1C(c2ccccc2)C1[N+](=O)[O-]` (stereo not drawn), for which the growth was 99.3%.

As for `C=C1C(=O)O[C@H]2[C@H]1CC/C(COC(=O)N1CCC[C@H]1C(=O)Nc1ccc(OC)c(C(N)=O)c1O)=C\CC[C@@]1(C)O[C@@H]21`, the growth is -10% (active).

On to `CC(=O)N1N=C(c2ccc(Nc3nc(Nc4ccc(F)cc4)nc(Nc4ccc(F)cc4)n3)cc2)CC1c1cccc([N+](=O)[O-])c1` (stereo not drawn), for which the growth is 0% (active).

`Brc1cccc(-c2nc(-c3ccc4c(c3)OCCO4)co2)c1`: the growth was 29.1% [25 µM].

Regarding `Cc1c(C(N)=O)sc2nc(C)n(/N=c3\scc(-c4ccccc4)n3Cc3ccccc3)c(=O)c12`, the growth is -35.8% (active).

For the molecule `CC(C)[C@H]1CC[C@H]2[C@@H](CC[C@H]3[C@](C)(CN)CCC[C@]23C)C1`, the growth was 71.8%.

As for `COc1ccc(Nc2ccnc(NCCCNc3ccnc4cc(Cl)ccc34)n2)cc1`, the growth is -68.6% (active).

On to `CCOc1ccc(/C=N/Nc2cc(C)nc3ccc(Br)cc23)cc1`, for which the growth is 53.3%.

Take `COc1cc(/C=C2\CN(C)C/C(=C\c3cc(CN4CCCC4)c(O)c(OC)c3)C2=O)cc(CN2CCCC2)c1O`: the growth was 43.3%.
